Measured values as given in PubChem BioAssay (NCATS).
Results filed as inconclusive are left out. Where a call stands in place of a potency, no number is given. Values without a mark were called inactive. Active and inactive are the calls of the source. Calls come from the whole dose curve; as a rule, active = well fitted curve in the direction sought with a large enough effect; inconclusive = small, poorly fitted or top-dose-only effect, or another doubt; inactive = no such curve, though single readings can be large; an effect the other way counts as inactive or inconclusive.

Columns and labels:
[1] = biological target: Cytochrome P450 3A7 (Homo sapiens) (UniProt P24462); test: Cytochrome P450 family 3 subfamily A member 7 (CYP3A7) small molecule antagonists: luciferase biochemical qHTS assay (AID 1963596); note: nearly all actives have a fitted effect of over 40% in size
In short: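 Recombinant CYP3A7 P450-Glo luminescent assay: enzyme-proluciferin substrate mix preincubated with compound 10 min at room temperature, reaction started with NADPH regeneration system for 1 h. Luciferin detected by luminescence; ketoconazole as positive control.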

[2] = Viability qHTS for spleen associated tyrosine kinase inhibitor (SYKi) naive MV4-11 cells (AID 1963823); note: nearly all actives have a fitted effect of over 40% in size; note: potency is the fitted concentration of half-maximal effect
In short: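 Viability of MV4-11 AML cells lacking prior SYK inhibitor exposure is scored by CellTiter-Glo luminescence following 72 hr compound incubation at 37 C, 5% CO2, seeded at 500 cells per well.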

[3] = Viability qHTS for spleen associated tyrosine kinase inhibitor (SYKi) drug resistant MV4-11 cells (AID 1963824); note: nearly all actives have a fitted effect of over 35% in size; note: potency is the fitted concentration of half-maximal effect
In short: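 CellTiter-Glo luminescence, read 10 min after reagent addition, reports viability after a 72 hr compound exposure. Cells are an MV4-11 line made resistant to SYK inhibition, seeded at 500 per well onto compound-containing plates.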

Chain of Cytochrome P450 3A7 (Homo sapiens) (P24462 whole entry, looked up): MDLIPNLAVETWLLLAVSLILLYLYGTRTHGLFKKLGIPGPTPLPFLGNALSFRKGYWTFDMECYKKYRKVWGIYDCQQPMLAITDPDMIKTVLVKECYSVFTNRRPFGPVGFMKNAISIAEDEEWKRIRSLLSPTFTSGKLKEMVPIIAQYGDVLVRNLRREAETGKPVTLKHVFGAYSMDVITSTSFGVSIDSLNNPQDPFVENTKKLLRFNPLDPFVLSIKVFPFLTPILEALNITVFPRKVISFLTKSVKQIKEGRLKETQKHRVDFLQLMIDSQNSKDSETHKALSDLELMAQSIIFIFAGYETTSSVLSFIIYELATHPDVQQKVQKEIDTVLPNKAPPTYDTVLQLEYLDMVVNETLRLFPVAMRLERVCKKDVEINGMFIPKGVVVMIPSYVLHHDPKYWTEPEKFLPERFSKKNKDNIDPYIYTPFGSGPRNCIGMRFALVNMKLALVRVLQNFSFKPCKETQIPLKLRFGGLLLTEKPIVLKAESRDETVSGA

Row | SMILES | Potency [1] | Potency [2] | Potency [3] | activity change, negative = inhibition [1] | viability (% of control) [2] | viability, % of control [3]
1 | CCCCOC(=O)NC(=O)C1c2ccccc2Oc2ccccc21 | inactive | inactive | inactive |  |  | 
2 | CCCCc1ccc(C(=O)Nc2cc(-c3ccc(Cl)cc3)nn2-c2ccc(Cl)cc2)cc1 | inactive | inactive | inactive |  |  | 
3 | Cc1cc(F)ccc1-c1nc(NCCN=C(N)NC#N)nc2c1ccc(=O)n2-c1c(F)cccc1F | inactive | 14.6 µM (active) | 14.6 µM (active) |  |  | 
4 | CC(C)(C)NCc1cc(Nc2ccnc3cc(Cl)ccc23)c2c(c1O)CCCC2 |  |  |  | -5.38% [at 11.5 µM] | 90.1% [at 0.588 µM] | 102% [at 0.588 µM]
5 | COC(=O)C(Cc1ccc(OCCn2c(=O)sc3cc(C(=O)c4ccccc4)ccc32)cc1)C(=O)OC | inactive | 23.1 µM (active) | 18.4 µM (active) |  |  | 
6 | O=C(NCc1ccccn1)Nc1nnc(-c2ccco2)o1 | inactive | inactive | inactive |  |  | 
7 | N#Cc1ccc(C(=O)N2CCC3(CC2)N=C(N)c2c(F)ccc(F)c2N3)cn1 | inactive | inactive | inactive |  |  | 
8 | COC(=O)[C@H](CC1C=NC=N1)NCC12CC3CC(CC(C3)C1)C2 (stereo not given in full) | inactive | inactive | inactive |  |  | 
9 | FC(F)(F)c1nnc2c(Sc3ccccc3)nc3ccc(Cl)cc3n12 | inactive | 1.46 µM (active) | 0.731 µM (active) |  |  | 
10 | CCOC(=O)N1CCC(CN(Cc2ccc(Cl)cc2)Cc2ccc([N+](=O)[O-])s2)C1 (stereo not given) | inactive | 10.3 µM (active) | 16.4 µM (active) |  |  | 
